Bioassay records (PubChem)
The full list was thinned out, with hits kept by preference.
TTR transcr act – activators of transthyretin transcription | activation, % at 16.7 µM | AID 1117267 | SH-SY5Y TTR promoter Gaussia luciferase, luminescence; 100% = recombinant luciferase protein wells | 92,000 compounds, 1.3% hits;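 active = activation above the mean of all tested compounds plus 3 SD, cut at about 9.5% in these data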;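 note: cells exposed to compounds for one day before reading; 0% = median of all test compound wells on the plate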
HuH7 TTR inh – decreases TTR transcription in HuH7 cells in activator counter-screen. inhibition, % at 16.7 µM. AID 1117279. HuH7 TTR promoter-Gaussia luciferase reporter, luminescence. shares compounds with TTR transcr act. 1,100 compounds, 4% hits;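 active = average inhibition above the solvent-only control wells' mean plus 3 SD, cut at about 15% in these data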;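 note: 0% = cells with DMSO only and 100% = cells with inhibitor control FD; inhibitors lower well luminescence so higher value means more inhibition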
TTR act confirm – confirmation of human transthyretin transcription activators. shares compounds with TTR transcr act. SHSY5Y TTR promoter Gaussia luciferase, luminescence; 100% = purified Lucia enzyme wells, no cells. activation, % at 16.7 µM. 1,100 tested, under 10 active;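 active = mean activation above a set limit taken from the earlier primary screen, cut at about 11% in these data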;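 note: 0% = DMSO-treated cells and 100% = recombinant Lucia luciferase without cells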
* hit, by the source's call.

SMILES	TTR transcr act	others
CCC[C@H]1[C@@H](NC(=O)c2cccnc2)CC[C@@]23CCCN2C(=O)CCC[C@@H]13	2
CCOC(=O)N1CCN(c2cc(=O)n(-c3ccc(OC)cc3)c(=O)[nH]2)CC1	9.7*	HuH7 TTR inh=-4;TTR act confirm=-1
COc1cc2c(cc1OC)C(C)N(C(=O)c1sc(-c3cnccn3)nc1C)CC2 (stereo not given)	1
O=C(COc1ccc(Cl)cc1)NCc1nnc(SCC(=O)NCc2ccc3c(c2)OCO3)o1	-1
N#Cc1ccc(Cn2ccc3ccc(-c4ccc5ccn(C(=O)c6ccccc6)c5c4)cc32)cc1	0
O=C(Cc1ccccc1)NN1C(=O)C2C(C1=O)C1C=CC2C12CC2 (stereo not given)	-1
COc1cccc(CNC(=O)CCCc2nnc3n(C)c(=O)c4sccc4n23)c1	0
Cc1ccc2c(n1)sc1c(-c3ccccc3)c(C#N)c(N)nc12	0
Cc1ccc([C@H]2C(C(=O)O)=CC[C@@H](c3cccc(C)c3)N2S(=O)(=O)c2ccc(C)cc2)cc1	4
O=CN(CCNc1ccccc1)c1ccccc1	0
COc1ccc(CNc2ncc(-c3ccccc3)n2C)c(OC)c1OC	11*	HuH7 TTR inh=5;TTR act confirm=-1
CN(C)C(=S)NC(=O)C12CC3CC(C)(CC(C)(C3)C1)C2	-2
O=C(Cc1ccccc1)NN1C(=O)C2C3C=CC(C4CC34)C2C1=O (stereo not given)	10*	HuH7 TTR inh=-13;TTR act confirm=-1
CCn1c2ccccc2c2cc(CN3CCN(S(=O)(=O)CC)CC3)ccc21	19*	HuH7 TTR inh=-9;TTR act confirm=1
Cc1cc(C2=CC(=O)C[C@H](c3ccc(F)cc3)C2)ccc1F	-2
CN(Cc1ccccc1)C(=O)OCc1cn(Cc2ccc(Cl)cc2)nn1	-1
C=CC(=O)NC1CCCCN(C(C)C)C1=O (stereo not given)	12*	HuH7 TTR inh=-11;TTR act confirm=-1
CCc1ccc(N2CC(C(=O)NCC(C)(C)N3CCOCC3)CC2=O)cc1 (stereo not given)	-1
Cc1cc(C)n(-c2nc3ccccc3c(=O)n2OCCOc2ccccc2)n1	32*	HuH7 TTR inh=-10;TTR act confirm=-1
COc1ccc(Cl)cc1CN1CCOCC1	0
O=C(CO/N=C/c1ccc(Cl)cc1Cl)NNC(=O)c1ccc(Cl)cc1Cl	0
O=C(NC1CCCCN(Cc2ccc(Cl)cc2)C1=O)c1ccc(F)c(F)c1 (stereo not given)	7
COc1ccc(NC(=O)Cn2nnc(C(=O)NCc3cccs3)c2N)c(OC)c1	2
CC1=C(C(=O)N(C(C)C)C(C)C)CC(CC(=O)NC2CCCC2)C(=O)N1Cc1ccccc1 (stereo not given)	1
C=CCn1c(=O)c2c(nc3n2CC(C)CN3Cc2ccccc2)n(C)c1=O (stereo not given)	11*	HuH7 TTR inh=16*;TTR act confirm=-1
SMILES	TTR transcr act	others
Oc1ccc(C(=S)N2CCCCC2)cc1	10*	HuH7 TTR inh=2;TTR act confirm=-1
CC1(C)CC(=O)C=C(c2ccc(Oc3ccccc3)cc2)C1	-3
O=C1Cc2c([nH]c3ccc([N+](=O)[O-])cc23)-c2ccccc2N1	2
C[C@H](CO)N1C[C@H](C)[C@@H](CN(C)C(=O)CCCN(C)C)OCc2cn(nn2)CCCC1=O	2
CN1CCN(C2CCN(c3ccc(Nc4nnc(Cl)c(Nc5ccccc5S(C)(=O)=O)n4)c(OC(CF)CF)c3)CC2)CC1	-4
COCCNc1nc(Nc2ccc(C#N)cc2)c2sccc2n1	-4
Oc1ccc(Nc2ccccc2F)c2cccnc12	-1
Cc1cc(NC(=O)C23CC4CC(C2)CC(n2cnc([N+](=O)[O-])n2)(C4)C3)no1	-3
CC(=O)N(C)c1ccc(N=Nc2c(C)[nH]n(-c3ccccc3)c2=O)cc1	11*	HuH7 TTR inh=-4;TTR act confirm=0
O=C(CCCSc1nnnn1-c1cccc2ccccc12)c1ccc(F)cc1	-2
Cc1cc(C)c2c(=O)[nH]c(SCc3ccccc3C)nc2n1	-1
Cc1ccc(-c2cn(CCN)c(-c3ccncc3)n2)cc1	2
Cc1cc(C)c(NC(=O)COC(=O)CCc2ccc(S(=O)(=O)N3CCCCC3)cc2)c(C)c1	0
C=CCn1c(=O)c2c(nc3n2CCCN3CCc2ccccc2)n(C)c1=O	0
COC(=O)C12CCCN1C1C(=O)N(Cc3ccc(C(N)=O)cc3)CC1C2 (stereo not given)	-1
COc1ccc(Cn2ccc3ccc(-c4ccc5ccn(C(=O)C6CCC6)c5c4)cc32)cc1	1
CC(C)CNC(=O)CSc1nnc2ccccn12	11*	HuH7 TTR inh=-4;TTR act confirm=12*
O=C(NNc1nc2ccccc2nc1C(F)(F)F)c1ccccc1	10*	HuH7 TTR inh=-10;TTR act confirm=-1
COC(=O)[C@]1(C)N[C@H](CN(C)C(=O)c2ccc(F)cc2)[C@@H]2C(=O)N(Cc3ccccc3)C(=O)[C@@H]21	4
CC(C)c1ccc(C(=O)CSc2n[nH]c(-c3ccncc3)n2)cc1	1
CN1CCN(c2ccc(-c3csc(N4CCC(C(N)=O)CC4)n3)cc2)CC1	0
COc1ccc(C(O)Cn2cc([N+](=O)[O-])nc2C)cc1 (stereo not given)	1
Cc1ccc(S(=O)(=O)N(C)C[C@H]2Oc3ccc(NC(=O)Nc4c(C)noc4C)cc3CC(=O)N([C@@H](C)CO)C[C@@H]2C)cc1	8
CC1(c2nnnn2-c2ccc3c(c2)OCCO3)CCC(=O)N1Cc1ccc(F)cc1 (stereo not given)	3
O=[N+]([O-])c1cccc(NC(=S)N2CCOCC2)c1	1
SMILES	TTR transcr act	others
CCOc1ccc(C(NC(C)=O)c2ccc(OC)c(OC)c2)cc1 (stereo not given)	11*	HuH7 TTR inh=-5;TTR act confirm=1
COC(=O)[C@]12C[C@H](CC(=O)N3CCOCC3)C(=O)N(Cc3ccc4c(c3)OCO4)C1=C[C@H](C(C)C)O[C@@H]2C1CC1	-1
CCOC(=O)c1cc(OCC)c2c(ccc3ccccc32)n1	0
CC(C)(N[C@@H](Cc1ccccc1)C(=O)NCCCc1ccccc1)C(=O)NCc1ccccc1	1
Cc1ccc(C2CC(=O)C=C(NCc3ccccc3)C2)cc1 (stereo not given)	1
Cc1ccc(CN[C@@H]2CC[C@@]34CCCN3C(=O)CCC[C@H]4C2)o1	0
CC(=O)Nc1nc(COc2ccccc2)cs1	-1
OC(C#CCN1CCCC1)c1ccccc1 (stereo not given)	-1
CCC(=O)Nc1nnc(-c2ccco2)o1	1
C[C@H]1[C@@H](NC(=O)C2CCOC2)CC[C@@]23CCCN2C(=O)CCC[C@@H]13 (stereo not given in full)	-1
O=C(OCC#CCSc1nnc(-c2cccc3ccccc23)o1)c1ccc(OC(F)F)cc1	0
C/C=C/C(=O)OCC(=O)Nc1ccc(OC)c(Cl)c1	12*	HuH7 TTR inh=-10;TTR act confirm=1
CCOC(=O)[C@]12CCCC=C1N(CCCOC)C(=O)[C@@H]2CC(=O)NCc1ccc(C)o1	1
CCOc1ccc(NC(=O)C2Cc3ccccc3CN2S(=O)(=O)CC)cc1 (stereo not given)	20*	HuH7 TTR inh=-14;TTR act confirm=0
C[C@@]12C(=O)N(CCO)CC(=O)N1[C@H](/C=C/c1ccccc1)[C@@H]1C(=O)N(c3ccccc3)C(=O)[C@@H]12	23*	HuH7 TTR inh=-3;TTR act confirm=0
CC(=O)Nc1ccc(/C=C(\C#N)S(=O)(=O)c2ccc(C)cc2)cc1	2
CC(=O)Nc1ccc(C(=O)N2CCCCC2c2cc(C(=O)N3CCOCC3)no2)cc1 (stereo not given)	2
O=C(N/C(=C/c1cccnc1)C(=O)N1CCOCC1)c1ccccc1Cl	-1
Nc1nc(Nc2ccccc2)sc1C(=O)c1ccccc1	-3
